Experimental data: PubChem BioAssay AID2650 (Broad Institute, 2010)
Out of some 320,000 compounds screened, about 320 (0.1%) were called active. For the sample, actives were picked, then their nearest neighbours and some compounds at random. A number with no mark means an inactive call.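 Rule for the calls: active = more than half of replicates show inhibition above 20%; inconclusive = some but at most half of replicates above 20% inhibition; inactive = no replicate shows inhibition above 20%.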

The compounds below were run against Glycogen synthase kinase-3 alpha (Homo sapiens) (UniProt P49840) (assay: blockers of GSK3A enzyme activity – biochemical, luminescence, cell-free homogeneous, HTS, primary screen (AID 2650;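 note: GST-tagged GSK-3 alpha with peptide substrate and 25 µM ATP; 0% = DMSO neutral wells and 100% = GW8510 positive control wells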)). Settings: GSK-3 alpha kinase, ADP-Glo luminescence, 60 min; at 10 µM; active compounds read high.
Glycogen synthase kinase-3 alpha (Homo sapiens), sequence (P49840 whole entry, looked up): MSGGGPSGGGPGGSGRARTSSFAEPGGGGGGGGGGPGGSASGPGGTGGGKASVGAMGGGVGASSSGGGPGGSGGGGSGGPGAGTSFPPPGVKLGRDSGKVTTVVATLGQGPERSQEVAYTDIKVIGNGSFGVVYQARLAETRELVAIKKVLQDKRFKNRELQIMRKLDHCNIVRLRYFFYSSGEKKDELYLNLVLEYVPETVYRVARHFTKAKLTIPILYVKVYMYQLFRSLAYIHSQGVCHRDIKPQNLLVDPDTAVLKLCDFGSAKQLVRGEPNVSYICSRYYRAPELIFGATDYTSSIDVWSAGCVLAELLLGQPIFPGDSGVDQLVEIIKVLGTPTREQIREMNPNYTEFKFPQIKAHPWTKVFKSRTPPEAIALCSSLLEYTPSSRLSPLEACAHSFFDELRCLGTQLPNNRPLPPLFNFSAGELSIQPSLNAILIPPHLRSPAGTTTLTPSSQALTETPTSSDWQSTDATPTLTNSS

**Q.** With `CC(=O)c1cnc(SCC(=O)O)nc1C` as the compound, how does the inhibition read?
**A.** Its inhibition is -1.4%.

**Q.** `CC1CCCN(C(=O)CN2C(=O)c3ccccc3S2(=O)=O)C1` (centres undefined) was tested. Which inhibition did it give?
**A.** The inhibition was -0.713%.

**Q.** `Nc1nc(SCC(=O)Nc2cc(C(F)(F)F)ccc2Cl)[nH]c(=O)c1NC(=O)c1ccco1` was tested. Which inhibition did it give?
**A.** The inhibition was 0.858%.

**Q.** For `CCN(CC)CCCNC(=O)CCn1nc(-c2ccc(Cl)cc2)ccc1=O`, which inhibition is on record?
**A.** The inhibition was -1.8%.

**Q.** For `COCCNC(=S)N(CCc1c(C)[nH]c2ccc(C)cc12)Cc1cccnc1`, which inhibition is on record?
**A.** The inhibition was -0.86%.

**Q.** For `O=C(NCCCN1CCCC1=O)C(=O)NCC1OCCN1S(=O)(=O)c1ccc(Br)cc1` (centres undefined), which inhibition is on record?
**A.** The inhibition was -1.8%.

**Q.** `Cc1c(C(=O)Nc2cccc(S(=O)(=O)N3CCOCC3)c2)oc2ccccc12` was tested. Which inhibition did it give?
**A.** Its inhibition is -2.02%.

**Q.** How did the inhibition turn out when `Oc1ccc(-c2nncn2-c2ccccc2)cc1` was run?
**A.** Its inhibition is 53.7% (active).

**Q.** For `O=C(OCC(=O)N1CCOCC1)c1ccc(N2CCOCC2)c([N+](=O)[O-])c1`, which inhibition is on record?
**A.** The inhibition was 1.5%.

**Q.** Which inhibition does the source give for `Cc1ccc(NS(=O)(=O)c2cn(C)c(=O)n(C)c2=O)c(C)c1` here?
**A.** Its inhibition is -0.792%.

**Q.** Which inhibition does the source give for `COc1ccc(NC(=O)CN2C(=O)COc3ccc(S(=O)(=O)N4CCOCC4)cc32)c(OC)c1` here?
**A.** The inhibition was -0.917%.

**Q.** `CC1CCCCC1NC(=O)CCS(=O)(=O)c1cccc2nonc12` (centres undefined) was tested. Which inhibition did it give?
**A.** Its inhibition is -1.36%.

**Q.** For `CC(=O)c1cccc(OCC(=O)OCC(=O)Nc2cc(S(=O)(=O)N3CCCCC3)ccc2C)c1`, which inhibition is on record?
**A.** The inhibition was 2.43%.

**Q.** How did the inhibition turn out when `CCCNC(=S)N1CCC(NC(=O)C23CC4CC(CC(C4)C2)C3)CC1` was run?
**A.** The inhibition was -1.14%.

**Q.** Which inhibition does the source give for `Cc1ccc(N(Cc2ccccc2O)C(=O)c2ccccc2F)cc1` here?
**A.** The inhibition was 0.374%.

**Q.** For `Cc1cc(C)c(S(=O)(=O)n2cc(C(C)C(N)C(=O)O)c3ccccc32)c(C)c1` (centres undefined), which inhibition is on record?
**A.** Its inhibition is -2.93%.

**Q.** `O=C(COC(=O)Cc1ccc(Br)cc1)Nc1ccc(N2CCOCC2)cc1` was tested. Which inhibition did it give?
**A.** Its inhibition is -2.2%.

**Q.** Which inhibition does the source give for `COC(=O)c1cc(CNC(=O)CC(C)c2ccccc2)ccc1OC` (centres undefined) here?
**A.** Its inhibition is -0.449%.

**Q.** For `CCOC(=O)c1ccccc1NC(=O)COC(=O)CCC(=O)N1CCOCC1`, which inhibition is on record?
**A.** Its inhibition is 8.47%.

**Q.** `Cc1ccccc1C(=O)N1CCC(C(=O)Oc2ccc(C#N)cc2)CC1` was tested. Which inhibition did it give?
**A.** Its inhibition is 3.01%.

**Q.** With `Cc1ccc(C)c(NC(=O)COC(=O)c2nn(C)c(=O)c3ccccc23)c1` as the compound, how does the inhibition read?
**A.** Its inhibition is -0.308%.

**Q.** `COc1ccc(S(=O)(=O)N(C)C[C@H]2Oc3c(NC(=O)Nc4ccc5c(c4)OCO5)cccc3C(=O)N([C@H](C)CO)C[C@@H]2C)cc1` was tested. Which inhibition did it give?
**A.** The inhibition was -2.73%.

**Q.** With `CC(C)n1cnc2c(NCc3ccccc3)cc(N[C@@H](CO)Cc3ccccc3)cc21` as the compound, how does the inhibition read?
**A.** The inhibition was -3.52%.

**Q.** Which inhibition does the source give for `COc1ccc(-n2c(=S)[nH]c3sc4c(c3c2=O)CCc2ccccc2-4)cc1` here?
**A.** Its inhibition is -1.96%.

**Q.** `CCOC(=O)CCCCCC(=O)Nc1ccc2c(c1)CC(=O)N([C@@H](C)CO)C[C@H](C)[C@@H](CN(C)Cc1ccccc1)O2` was tested. Which inhibition did it give?
**A.** The inhibition was -2.38%.

**Q.** With `CCC(C)NCCOCCOc1ccc(Br)cc1C` (centres undefined) as the compound, how does the inhibition read?
**A.** The inhibition was -0.652%.

**Q.** `CC(C)CCNC(=O)c1ccc2c(Cl)c3c(nc2c1)CCC3` was tested. Which inhibition did it give?
**A.** The inhibition was 1.16%.

**Q.** With `CCOc1ccc(CN2CCN(Cc3ccc(C)o3)CC2CCO)cc1` (centres undefined) as the compound, how does the inhibition read?
**A.** Its inhibition is -3.68%.

**Q.** `CC1CN(c2nc(Nc3ccccc3)nc(N)c2[N+](=O)[O-])CC(C)O1` (centres undefined) was tested. Which inhibition did it give?
**A.** Its inhibition is 38.9%.

**Q.** With `CC(=O)N1CC(=O)N(CC(=O)Nc2ccc(Br)cc2)C1=S` as the compound, how does the inhibition read?
**A.** The inhibition was 2.4%.

**Q.** For `CCOc1ccc(-c2noc(CCC(=O)NC3CCCC3)n2)cc1OC`, which inhibition is on record?
**A.** Its inhibition is -2.18%.

**Q.** For `C=CCNC(=O)C1CC=CCC1C(=O)O` (centres undefined), which inhibition is on record?
**A.** Its inhibition is 3.88%.

**Q.** How did the inhibition turn out when `NC1=NC[C@@H](Cc2ccc(O)cc2)N1CC1CCCCC1` was run?
**A.** The inhibition was 1.17%.

**Q.** Which inhibition does the source give for `O=C(c1ccc(CS(=O)(=O)c2ccccc2)o1)N1CCN(c2ccccc2)CC1` here?
**A.** The inhibition was -1.56%.

**Q.** Which inhibition does the source give for `O=C(O)C1CCCN(CCC=C(c2ccccc2)c2ccccc2)C1` (centres undefined) here?
**A.** Its inhibition is -1.79%.

**Q.** `O=C1CN(C(=O)COC(=O)/C=C/c2ccc(F)cc2)c2ccccc2N1` was tested. Which inhibition did it give?
**A.** The inhibition was -0.211%.

**Q.** With `Cc1cccn2c(=O)nc(SCC(=O)NCc3ccccc3Cl)nc12` as the compound, how does the inhibition read?
**A.** Its inhibition is -2.07%.

**Q.** Which inhibition does the source give for `CC1=C(C(=O)NC2CC(C)(C)Cc3c2cnn3-c2ccc(C)cc2)OCCO1` (centres undefined) here?
**A.** Its inhibition is -2.77%.

**Q.** `COc1ccccc1CNC(=O)Cn1c(=O)oc2cc(Cl)ccc21` was tested. Which inhibition did it give?
**A.** Its inhibition is -2.27%.

**Q.** `O=C(CN1CCC(O)(c2cccc(C(F)(F)F)c2)CC1)NCCc1ccccc1` was tested. Which inhibition did it give?
**A.** Its inhibition is -1.83%.

**Q.** For `O=C(OCC1OC(Oc2ccc(O)cc2)C(O)C(O)C1O)c1ccccc1` (centres undefined), which inhibition is on record?
**A.** The inhibition was 19.4%.

**Q.** With `CCC1Nc2ncnc(N3CCN(c4ccccc4)CC3)c2N(Cc2ccc(Cl)cc2)C1=O` (centres undefined) as the compound, how does the inhibition read?
**A.** The inhibition was -3.36%.

**Q.** How did the inhibition turn out when `CCOCC(=O)Nc1ncc(S(=O)(=O)c2ccc([N+](=O)[O-])cc2)s1` was run?
**A.** The inhibition was -1.6%.

**Q.** With `Brc1ccccc1CN1CCC(Cc2ccccc2)CC1` as the compound, how does the inhibition read?
**A.** Its inhibition is -0.57%.

**Q.** With `O=C(c1ccc(N2CCOCC2)c([N+](=O)[O-])c1)N1CCN(c2ccccc2F)CC1` as the compound, how does the inhibition read?
**A.** The inhibition was -2.69%.

**Q.** Which inhibition does the source give for `CCOc1ccc(S(=O)(=O)NCCC(=O)NCC(C)(C)N2CCOCC2)cc1` here?
**A.** Its inhibition is -4.12%.

**Q.** How did the inhibition turn out when `c1ccc2c(NCC3CCCO3)nc(-c3ccncc3)nc2c1` (centres undefined) was run?
**A.** Its inhibition is 4.61%.

**Q.** How did the inhibition turn out when `Cc1ccc(CNCc2ccc3c(c2)OCO3)c(C)c1` was run?
**A.** The inhibition was -0.957%.

**Q.** With `COc1ccc(S(=O)(=O)N2CCN(C(C)C(=O)Nc3ccc(C(C)C)cc3)CC2)cc1` (centres undefined) as the compound, how does the inhibition read?
**A.** The inhibition was 1.33%.

**Q.** Which inhibition does the source give for `Cc1noc(C)c1NC(=O)Nc1cccc2c1O[C@H](CN(C)C(=O)Nc1ccccc1)[C@@H](C)CN([C@H](C)CO)C2=O` here?
**A.** Its inhibition is -4.19%.

**Q.** For `O=C1c2ccccc2C2=Nc3ccccc3SC(c3ccccc3F)C12` (centres undefined), which inhibition is on record?
**A.** Its inhibition is -0.696%.

**Q.** Which inhibition does the source give for `O=C(NCc1csc(-c2cccs2)n1)C1CC1` here?
**A.** Its inhibition is 0.318%.

**Q.** With `Cc1ccc2c(c1)N(CC(=O)NCCc1ccc(Cl)cc1)C(=O)c1cccnc1O2` as the compound, how does the inhibition read?
**A.** Its inhibition is -2.75%.

**Q.** How did the inhibition turn out when `O=S(N1CCCCCC1)C12CC3CC(CC(C3)C1)C2` (centres undefined) was run?
**A.** Its inhibition is -2.72%.
